The source made the active and inactive calls. The calls were made as follows: active = hit-call score of the fitted dose curve at least 0.9, where 1 is the maximum; inactive = score below 0.9.
Key:
Settings in all cases: mRNA level, 48 h; actives raise or lower the signal
[1] = read-out: JUN Transcription Factor, JUN (gene 3725); test: LTEA_HepaRG_JUN: Life Technologies and Expression Analysis (LTEA) Assay for JUN Transcription Factor using HepaRG (AID 2283513)
In short: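 Human HepaRG liver cells receive test chemicals in 0.5% DMSO for 48 h across an eight-point range topping at 100 uM. Expression changes in JUN are scored in both directions against the DMSO vehicle.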

[2] = read-out: Lipase C (LIPC), LIPC (gene 3990); test: LTEA_HepaRG_LIPC: Life Technologies and Expression Analysis (LTEA) Assay for Lipase C (LIPC) using HepaRG (AID 2283514)
In short: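 HepaRG cells, 48 h after plating, treated in duplicate for 48 h in serum-free induction medium over 8 half-log concentrations from 100 uM, 0.5% DMSO. LIPC mRNA by TaqMan qRT-PCR normalized to ACTB/GAPDH/POLR2A; bidirectional fit versus DMSO.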

[3] = read-out: Lipoprotein lipase (LPL), LPL (gene 4023); test: LTEA_HepaRG_LPL: Life Technologies and Expression Analysis (LTEA) Assay for Lipoprotein lipase (LPL) using HepaRG (AID 2283515)
In short: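 Differentiated HepaRG cells, plated 48 h, then exposed 48 h in serum-free induction medium to 8 concentrations (top 100 uM, half-log steps) in 0.5% DMSO, duplicate. LPL mRNA measured by qRT-PCR, normalized to ACTB, GAPDH and POLR2A.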

[4] = read-out: MicroRNA 122 (MIR122), gene 406906; test: LTEA_HepaRG_MIR122: Life Technologies and Expression Analysis (LTEA) Assay for MicroRNA 122 (MIR122) using HepaRG (AID 2283516); also: the transcript read is the microRNA miR-122
In short: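 HepaRG, 48 h exposure, 8-pt half-log from 100 uM, 0.5% DMSO; TaqMan qRT-PCR; bidirectional fit vs DMSO.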

[5] = read-out: matrix metalloproteinase-10 (MMP10), MMP10 (gene 4319); test: LTEA_HepaRG_MMP10: Life Technologies and Expression Analysis (LTEA) Assay for matrix metalloproteinase-10 (MMP10) using HepaRG (AID 2283517)
In short: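 Differentiated HepaRG cells in serum-free induction medium exposed 48 h in duplicate to 8-point half-log series up to 100 uM in 0.5% DMSO. mRNA quantified by qRT-PCR, normalised to ACTB, GAPDH, POLR2A; bidirectional fit versus DMSO.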

MYC, MYC (gene 4609) = test: LTEA_HepaRG_MYC: Life Technologies and Expression Analysis (LTEA) Assay for MYC using HepaRG (AID 2283518)
In short: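 HepaRG, ~100,000 cells/well, collagen I; 48 h plating; serum-free induction medium; 48 h dosing, duplicate, 100 uM top, half-log, 0.5% DMSO; total RNA → qRT-PCR MYC; gain/loss fit vs DMSO.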

[6] = read-out: matrix metalloproteinase-3 (MMP3), MMP3 (gene 4314); test: LTEA_HepaRG_MMP3: Life Technologies and Expression Analysis (LTEA) Assay for matrix metalloproteinase-3 (MMP3) using HepaRG (AID 2283519)
In short: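 HepaRG cells (~100,000/well) in serum-free induction medium were dosed in duplicate for 48 h with an 8-point half-log series from 100 uM, 0.5% DMSO. MMP3 mRNA was quantified by Fluidigm TaqMan qRT-PCR, normalized to three housekeeping genes.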

[7] = read-out: Nuclear factor NF-kappa-B p105 subunit (Homo sapiens) (UniProt P19838); test: LTEA_HepaRG_NFKB1: Life Technologies and Expression Analysis (LTEA) Assay for Nuclear Factor Kappa B Subunit 1 (NFKB1) using HepaRG (AID 2283521);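 as to outcome: TaqMan qRT-PCR transcript normalised to ACTB GAPDH and POLR2A housekeeping genes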
In short: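 Differentiated human HepaRG cells in serum-free induction medium with 0.5% DMSO were exposed for 48 h to eight half-log concentrations, top 100 uM, in duplicate. NFKB1 mRNA measured by Fluidigm TaqMan qRT-PCR, normalised to ACTB, GAPDH and POLR2A; bidirectional fit versus DMSO.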

[8] = read-out: Protein phosphatase 2A (PPP2R4), PTPA (gene 5524); test: LTEA_HepaRG_PPP2R4: Life Technologies and Expression Analysis (LTEA) Assay for Protein phosphatase 2A (PPP2R4) using HepaRG (AID 2283522)
In short: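 Gene-expression endpoint in HepaRG hepatic cells: 48 h treatment across eight half-log concentrations up to 100 uM in 0.5% DMSO. PPP2R4 mRNA by qRT-PCR, normalized to three endogenous control genes.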

[9] = read-out: Paternally Expressed 10 (PEG10), PEG10 (gene 23089); test: LTEA_HepaRG_PEG10: Life Technologies and Expression Analysis (LTEA) Assay for Paternally Expressed 10 (PEG10) using HepaRG (AID 2283520);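 as to AC50: PEG10 transcript by qRT-PCR normalised to ACTB GAPDH and POLR2A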
In short: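 Chemicals tested on HepaRG cells for 48 h, highest concentration 100 uM. PEG10 expression assessed by qRT-PCR relative to DMSO control.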

Chain of Nuclear factor NF-kappa-B p105 subunit (Homo sapiens) (P19838 whole entry, looked up): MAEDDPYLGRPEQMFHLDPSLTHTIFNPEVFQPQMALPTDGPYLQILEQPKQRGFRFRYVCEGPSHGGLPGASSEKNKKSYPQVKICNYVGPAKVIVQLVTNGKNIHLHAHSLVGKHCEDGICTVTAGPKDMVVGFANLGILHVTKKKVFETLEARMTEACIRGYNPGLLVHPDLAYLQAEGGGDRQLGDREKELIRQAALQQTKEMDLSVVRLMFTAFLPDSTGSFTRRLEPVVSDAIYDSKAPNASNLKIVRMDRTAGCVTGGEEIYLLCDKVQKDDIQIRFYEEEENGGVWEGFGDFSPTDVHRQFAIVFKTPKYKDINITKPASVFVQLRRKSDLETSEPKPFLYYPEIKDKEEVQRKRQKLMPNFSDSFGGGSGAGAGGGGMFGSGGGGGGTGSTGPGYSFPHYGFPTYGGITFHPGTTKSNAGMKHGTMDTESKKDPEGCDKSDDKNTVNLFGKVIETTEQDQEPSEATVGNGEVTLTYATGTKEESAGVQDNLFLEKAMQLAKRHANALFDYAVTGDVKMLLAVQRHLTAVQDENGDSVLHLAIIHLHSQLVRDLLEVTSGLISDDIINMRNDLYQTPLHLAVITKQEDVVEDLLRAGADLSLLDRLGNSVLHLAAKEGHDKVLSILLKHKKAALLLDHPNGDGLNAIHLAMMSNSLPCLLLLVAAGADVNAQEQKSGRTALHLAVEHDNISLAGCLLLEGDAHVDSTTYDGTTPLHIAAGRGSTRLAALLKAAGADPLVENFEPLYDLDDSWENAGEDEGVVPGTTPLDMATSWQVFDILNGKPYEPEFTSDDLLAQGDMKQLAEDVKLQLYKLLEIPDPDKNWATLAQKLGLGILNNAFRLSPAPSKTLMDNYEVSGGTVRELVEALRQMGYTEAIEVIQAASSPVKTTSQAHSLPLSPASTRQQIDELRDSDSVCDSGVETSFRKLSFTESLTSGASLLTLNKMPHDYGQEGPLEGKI

CC[C@H](C)C(=O)O[C@H]1C[C@H](O)C=C2C=C[C@H](C)[C@H](CC[C@@H](O)C[C@@H](O)CC(=O)O)[C@H]21
outcome [1]: inactive | outcome [2]: inactive | outcome [3]: inactive | outcome [4]: inactive | outcome [5]: inactive | outcome (MYC, MYC (gene 4609)): inactive | outcome [6]: inactive | outcome [7]: inactive | outcome [8]: inactive

OCCOCCOCCO
outcome [1]: inactive | outcome [2]: inactive | outcome [3]: inactive | outcome [4]: inactive | outcome [5]: inactive | outcome (MYC, MYC (gene 4609)): inactive | outcome [6]: inactive | outcome [9]: inactive | outcome [7]: inactive | outcome [8]: inactive

Cc1nc(-c2ccccn2)ncc1C(=O)Nn1cc(C)c2cc(F)ccc21
outcome [1]: inactive | AC50 [2]: 50 µM (active) | outcome [3]: inactive | AC50 [4]: 50 µM (active) | outcome [5]: inactive | outcome (MYC, MYC (gene 4609)): inactive | outcome [6]: inactive | outcome [7]: inactive | outcome [8]: inactive

CC(C)CC(C)O (centres undefined)
outcome [1]: inactive | outcome [2]: inactive | outcome [3]: inactive | outcome [4]: inactive | outcome [5]: inactive | outcome (MYC, MYC (gene 4609)): inactive | outcome [6]: inactive | outcome [9]: inactive | outcome [7]: inactive | outcome [8]: inactive

c1ccc2ncccc2c1
outcome [1]: inactive | outcome [2]: inactive | outcome [3]: inactive | outcome [4]: inactive | outcome [5]: inactive | outcome (MYC, MYC (gene 4609)): inactive | outcome [6]: inactive | outcome [9]: inactive | outcome [8]: inactive

Cc1nccn1-c1ccc(Sc2cccc(C3(C(N)=O)CCOCC3)c2)cc1
AC50 [1]: 19.4 µM (active) | AC50 [2]: 12.2 µM (active) | AC50 [3]: 0.913 µM (active) | AC50 [4]: 15.1 µM (active) | AC50 [5]: 17.6 µM (active) | AC50 (MYC, MYC (gene 4609)): 9.67 µM (active) | outcome [6]: inactive | AC50 [7]: 3.18 µM (active) | AC50 [8]: 27.7 µM (active)

CCCOc1ccc(S(=O)(=O)N2CCN(CC)CC2)cc1-c1nc2c(CC)n(Cc3ccccn3)nc2c(=O)[nH]1
outcome [1]: inactive | outcome [2]: inactive | AC50 [3]: 56.7 µM (active) | outcome [4]: inactive | outcome [5]: inactive | outcome (MYC, MYC (gene 4609)): inactive | outcome [6]: inactive | outcome [9]: inactive | outcome [7]: inactive | outcome [8]: inactive

OC(CCl)CCl
outcome [1]: inactive | outcome [2]: inactive | outcome [3]: inactive | outcome [4]: inactive | outcome [5]: inactive | outcome (MYC, MYC (gene 4609)): inactive | outcome [6]: inactive | outcome [7]: inactive | outcome [8]: inactive

CC(=O)c1ccccc1
outcome [1]: inactive | outcome [2]: inactive | outcome [3]: inactive | outcome [4]: inactive | outcome (MYC, MYC (gene 4609)): inactive | outcome [6]: inactive | outcome [9]: inactive | outcome [7]: inactive | outcome [8]: inactive

CCCCCCCCCC
outcome [1]: inactive | outcome [2]: inactive | outcome [3]: inactive | outcome [4]: inactive | outcome (MYC, MYC (gene 4609)): inactive | outcome [6]: inactive | outcome [9]: inactive | outcome [7]: inactive | outcome [8]: inactive

CCCCC(CC)C(=O)OCCOCCOCCOC(=O)C(CC)CCCC (centres undefined)
outcome [1]: inactive | outcome [2]: inactive | outcome [3]: inactive | outcome [4]: inactive | outcome [5]: inactive | outcome (MYC, MYC (gene 4609)): inactive | outcome [6]: inactive | outcome [7]: inactive | outcome [8]: inactive

CCCCCCOC(=O)CC(CC(=O)OCCCCCC)(OC(=O)CCC)C(=O)OCCCCCC
outcome [1]: inactive | outcome [2]: inactive | outcome [3]: inactive | outcome [4]: inactive | outcome [5]: inactive | outcome (MYC, MYC (gene 4609)): inactive | outcome [6]: inactive | outcome [7]: inactive | outcome [8]: inactive

CCCCN1C(=O)[C@@H]([C@H](O)C2CCCCC2)NC(=O)C12CCN(Cc1ccc(Oc3ccc(C(=O)O)cc3)cc1)CC2
outcome [1]: inactive | AC50 [2]: 3.67 µM (active) | AC50 [3]: 1.71 µM (active) | AC50 [4]: 3.52 µM (active) | AC50 (MYC, MYC (gene 4609)): 7.67 µM (active) | AC50 [6]: 0.267 µM (active) | AC50 [9]: 1.01 µM (active) | outcome [7]: inactive | AC50 [8]: 3.88 µM (active)

c1ccc2cc3ccccc3cc2c1
outcome [1]: inactive | outcome [2]: inactive | outcome [3]: inactive | outcome [4]: inactive | outcome (MYC, MYC (gene 4609)): inactive | outcome [6]: inactive | outcome [7]: inactive | outcome [8]: inactive

CCOc1ccc2[nH]cc(C(=O)NCc3ccccc3)c(=O)c2n1
outcome [1]: inactive | outcome [2]: inactive | outcome [3]: inactive | outcome [4]: inactive | outcome (MYC, MYC (gene 4609)): inactive | outcome [6]: inactive | outcome [8]: inactive

CCN(CC)C(=S)SSC(=S)N(CC)CC
outcome [1]: inactive | outcome [2]: inactive | outcome [3]: inactive | outcome [4]: inactive | outcome (MYC, MYC (gene 4609)): inactive | outcome [6]: inactive | outcome [7]: inactive | outcome [8]: inactive

OC(Cn1cncn1)(Cn1cncn1)c1ccc(F)cc1F
outcome [1]: inactive | outcome [2]: inactive | outcome [3]: inactive | outcome [4]: inactive | outcome (MYC, MYC (gene 4609)): inactive | outcome [6]: inactive | outcome [7]: inactive | outcome [8]: inactive

O=C(NO)C1(NS(=O)(=O)c2ccc(Oc3ccc(F)cc3)cc2)CCOCC1
outcome [1]: inactive | outcome [2]: inactive | AC50 [3]: 76.6 µM (active) | outcome [4]: inactive | AC50 (MYC, MYC (gene 4609)): 78.5 µM (active) | outcome [6]: inactive | AC50 [9]: 68.4 µM (active) | outcome [7]: inactive | outcome [8]: inactive

CCc1cccc(CC)c1N
outcome [1]: inactive | outcome [2]: inactive | outcome [3]: inactive | outcome [4]: inactive | outcome (MYC, MYC (gene 4609)): inactive | outcome [6]: inactive | outcome [9]: inactive | outcome [8]: inactive

COS(C)(=O)=O
outcome [1]: inactive | outcome [2]: inactive | outcome [3]: inactive | outcome [4]: inactive | outcome (MYC, MYC (gene 4609)): inactive | outcome [6]: inactive | outcome [7]: inactive | outcome [8]: inactive

c1ccc2c(c1)-c1cccc3c1c-2cc1ccccc13
outcome [1]: inactive | AC50 [2]: 13.3 µM (active) | AC50 [3]: 5.49 µM (active) | AC50 [4]: 19.6 µM (active) | AC50 (MYC, MYC (gene 4609)): 2.06 µM (active) | outcome [6]: inactive | AC50 [8]: 14.3 µM (active)

OCC(CO)(CO)CO
outcome [1]: inactive | outcome [2]: inactive | outcome [3]: inactive | outcome [4]: inactive | outcome (MYC, MYC (gene 4609)): inactive | outcome [6]: inactive | outcome [8]: inactive

CCCCOC(=O)c1ccccc1
outcome [1]: inactive | outcome [2]: inactive | outcome [3]: inactive | outcome [4]: inactive | outcome (MYC, MYC (gene 4609)): inactive | outcome [6]: inactive | outcome [9]: inactive | outcome [7]: inactive | outcome [8]: inactive

Reference: PubChem BioAssay (EPA / NIEHS)
